Values joined by “and” are separate entries in the source; they are usually repeats but may differ in a detail not shown here. Equal entries are not always repeated. Records with an inconclusive call do not appear. A structure can be active in one record and inactive in another. Active and inactive are the calls of the source. Unless noted, calls come from the whole dose curve; as a rule, active = well fitted curve in the direction sought with a large enough effect in the repeat runs; inconclusive = weak or mixed curves; inactive = no such curve, though single readings can be large; an effect the other way counts as inactive or inconclusive.

The nature of test [1]: qHTS assay to identify small molecule agonists of the progesterone receptor (PR) signaling pathway - cell viability counter screen (AID 1346799; calls by dose curve; note: nearly all actives have a fitted effect of over 45% in size). Put shortly:
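Multiplexed viability read: CellTiter-Glo luminescence, 30 min RT, following LiveBLAzer FRET measurement on PR-UAS-bla HEK293T cells exposed to compounds 16 hr.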
Background: qHTS replaces the single test concentration by a dilution series.

Test [2] in a line: qHTS assay to identify small molecule antagonists of the TGF-beta/Smad signaling pathway - cell viability counter screen (AID 1346824). Note: nearly all actives have a fitted effect of over 50% in size. The essentials: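 SBE-bla HEK 293T cells, incubated overnight, then compound plus 0.25 ng/mL TGF-beta1 (stock added) for 5 hr at 37 C. Viability was read in the same wells by CellTiter-Glo luminescence after 30 min at room temperature.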
Test [3] can be described thus: qHTS assay to identify small molecule agonists of the TGF-beta/Smad signaling pathway - cell viability counter screen (AID 1346829). Note: top concentration of the series differs between compounds; nearly all actives have a fitted effect of over 45% in size. The essentials: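 After overnight seating at 37 C and 5% CO2, reporter cells got compounds for 5 hr and FRET substrate for 2 hr; cell viability then came from CellTiter-Glo luminescence.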
Test [4] is described as follows: qHTS assay to identify small molecule agonists of the TGF-beta/Smad signaling pathway (AID 1346859; active = well fitted activation curve with a large enough effect in the signal ratio in the repeat runs, not every such curve was filed as active; the % refers to the signal ratio; note: series mostly up to about 77 µM). Put shortly: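 Screening used HEK 293T SBE-bla cells at 4,000/well. Test agents: 5 hr, 37 C. Detection: FRET substrate, 2 hr RT, then excitation 405 nm with emissions at 460 and 530 nm.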
For test [5], the target named is Thyrotropin-releasing hormone receptor (Homo sapiens) (UniProt P34981). Nature of the test: qHTS assay to identify small molecule antagonists of the thyrotropin-releasing hormone receptor (TRHR) signaling pathway (AID 1346877; active = well fitted inhibition curve with a large enough effect in the repeat runs, not every such curve was filed as active; note: series mostly up to about 51 µM). The essentials:
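Kinetic fluorescence (3 min, 1 s resolution) following stimulation with TRH at 1 nM final; HEK293 cells bearing human TRHR; 5 min compound preincubation at RT; concentration-response over 15 points, triplicates.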

For test [6] the target is unchanged. Nature of the test: qHTS assay to identify small molecule agonists of the thyrotropin-releasing hormone receptor (TRHR) signaling pathway (AID 1346891; calls by dose curve; note: series mostly up to about 58 µM). The essentials:
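Readout was intracellular calcium fluorescence in TRHR-Hek293 cells. Cells were incubated 18 h, dye-loaded 2 h at 37 °C, and treated with compound in agonist mode.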

Test [7] can be described thus: Human pregnane X receptor (PXR) small molecule agonists, qHTS cell viability counter screen (AID 1346977). Note: nearly all actives have a fitted effect of over 50% in size. The essentials: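 In each well, the PXR reporter HepG2 line was checked for viability: CellTiter-Fluor reagent added 23hr post-dosing, fluorescence read after 1hr incubation at 37C.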
Test [8] can be described thus: Caspase-3/7 induction in HepG2 cells by small molecules, qHTS assay (AID 1346978). Note: nearly all actives have a fitted effect of over 15% in size. The essentials: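 Wild-type HepG2 cells, 2,000/well, settled 5 hr at 37 C and 5% CO2, then compound-treated for 17 hr; caspase-3/7 activity read by luminescent Caspase-Glo 3/7 after 30 min at room temperature.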
Test [9] can be described thus: Caspase-3/7 induction in CHO-K1 cells by small molecules, qHTS assay (AID 1346980). Note: nearly all actives have a fitted effect of over 15% in size. Put shortly: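 Wild-type CHO-K1 cells exposed to compounds for 17hr at 37 C, 5% CO2. Caspase-3/7 activity then measured by Caspase-Glo 3/7 luminescence after 30min at room temperature.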
Test [10] in a line: Caspase-3/7 induction in HepG2 cells by small molecules, qHTS cell viability counter screen (AID 1346981). Note: series mostly up to about 92 µM; nearly all actives have a fitted effect of over 30% in size. Put shortly: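 In this quantitative HTS counter screen, compounds delivered in DMSO were left on unmodified HepG2 cells for 16 hr at 37 C. Viability was then determined fluorometrically with CellTiter-Fluor, in parallel with caspase-3/7 induction in the same wells.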
In test [11] the target is Cytochrome P450 2C19 (Homo sapiens) (UniProt P33261). Nature of the test: Cytochrome P450 Family 2 Subfamily C Member 19 (CYP2C19) small molecule antagonists: luciferase reporter qHTS assay (AID 1671197). Note: nearly all actives have a fitted effect of over 65% in size. Note: potency is the fitted concentration of half-maximal effect. The essentials: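 Inhibition of CYP2C19 was scored from loss of luminescence in a P450-Glo proluciferin substrate assay, NADPH-started and run 1 h at 37C, with ketoconazole as positive control.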
Chain of Cytochrome P450 2C19 (Homo sapiens) (P33261 whole entry, looked up): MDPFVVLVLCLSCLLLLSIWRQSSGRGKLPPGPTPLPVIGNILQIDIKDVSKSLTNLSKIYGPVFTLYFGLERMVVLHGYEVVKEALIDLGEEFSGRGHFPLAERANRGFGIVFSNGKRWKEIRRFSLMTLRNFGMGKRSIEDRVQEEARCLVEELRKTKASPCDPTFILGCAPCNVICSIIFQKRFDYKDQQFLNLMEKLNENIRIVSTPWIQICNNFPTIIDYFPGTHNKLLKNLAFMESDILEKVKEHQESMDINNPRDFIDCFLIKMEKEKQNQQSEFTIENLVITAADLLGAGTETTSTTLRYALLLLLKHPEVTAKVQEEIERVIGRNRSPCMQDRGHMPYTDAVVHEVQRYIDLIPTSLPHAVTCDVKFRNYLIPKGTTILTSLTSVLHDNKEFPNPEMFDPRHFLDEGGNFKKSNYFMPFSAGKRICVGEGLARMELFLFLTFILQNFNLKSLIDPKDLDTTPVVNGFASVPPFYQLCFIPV

Test [12] addresses Cytochrome P450 1A2 (Homo sapiens) (UniProt P05177). Put plainly: Cytochrome P450 Family 1 Subfamily A Member 2 (CYP1A2) small molecule antagonists: luciferase reporter qHTS assay (AID 1671199). Note: nearly all actives have a fitted effect of over 50% in size. Note: potency is the fitted concentration of half-maximal effect. Put shortly: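 Steps: enzyme-substrate mix dispensed; test compounds and furafylline control pinned in; 10 min room temperature; NADPH regeneration solution added, 1 h; reaction stopped with luciferin detection reagent; luminescence read after 20 min.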

Test [13] has as its target Voltage-gated inwardly rectifying potassium channel KCNH2 (Homo sapiens) (UniProt Q12809). Put plainly: Human Ether-a-go-go-Related Gene (hERG) channel small molecule antagonists: fluorescence cell-based qHTS assay (AID 1671200).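 Note: hERG-expressing U2OS cells given a thallium stimulus after FluxOR II dye loading; series mostly up to about 77 µM; nearly all actives have a fitted effect of over 50% in size.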 Put shortly:
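In this thallium-flux screen, overnight-cultured U2OS cells bearing the channel are dye-loaded in darkness for an hour, rested 10 min at room temperature, and then monitored kinetically at 480/540 nm for two minutes post-stimulus.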
(hERG is a cardiac potassium channel; its block is linked to QT prolongation.)

In test [14] the target is Cytochrome P450 3A4 (Homo sapiens) (UniProt P08684). Put plainly: Cytochrome P450 Family 3 Subfamily A Member 4 (CYP3A4) small molecule antagonists: luciferase reporter qHTS assay (AID 1671201). The essentials: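 CYP3A4 activity was followed with a P450-Glo proluciferin substrate. Test compounds in DMSO were preincubated 10 min; NADPH regeneration then ran 1 h, and light output was read 20 min after detection reagent.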
Chain of Cytochrome P450 3A4 (Homo sapiens) (P08684 whole entry, looked up): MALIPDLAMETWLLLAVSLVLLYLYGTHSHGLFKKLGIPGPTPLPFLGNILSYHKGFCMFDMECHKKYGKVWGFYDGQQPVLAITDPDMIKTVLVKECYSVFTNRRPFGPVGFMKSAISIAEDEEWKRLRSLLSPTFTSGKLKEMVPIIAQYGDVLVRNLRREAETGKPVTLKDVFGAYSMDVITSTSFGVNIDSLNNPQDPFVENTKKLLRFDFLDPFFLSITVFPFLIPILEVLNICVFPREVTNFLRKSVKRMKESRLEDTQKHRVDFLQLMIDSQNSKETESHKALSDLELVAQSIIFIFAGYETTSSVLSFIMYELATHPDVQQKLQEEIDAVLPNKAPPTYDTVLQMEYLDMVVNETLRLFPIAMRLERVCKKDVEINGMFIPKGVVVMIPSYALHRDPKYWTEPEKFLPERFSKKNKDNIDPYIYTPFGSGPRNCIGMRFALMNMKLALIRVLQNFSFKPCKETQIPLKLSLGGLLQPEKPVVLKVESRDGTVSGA

Test [15] is described as follows: Caspase-3/7 induction in CHO-K1 cells by small molecules, qHTS cell viability counter screen (AID 1346979). Note: nearly all actives have a fitted effect of over 35% in size. The essentials: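 Following a 5hr settling period, CHO-K1 cells at 1,500 per well received DMSO-dissolved compounds. Cell viability was quantified 16hr later by CellTiter-Fluor fluorescence, measured after 1hr with reagent at 37C.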
Test [16] has as its target Nuclear receptor subfamily 1 group I member 2 (Homo sapiens) (UniProt O75469). Put plainly: Human pregnane X receptor (PXR) small molecule agonists, qHTS assay (AID 1346982). Note: nearly all actives have a fitted effect of over 35% in size. Note: potency is the fitted concentration of half-maximal effect. The essentials:
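Reporter HepG2 cells expressing PXR-Luc are cultured in charcoal-stripped FBS (5%), treated with compounds for 24 hr at 37 C, and assayed by ONE-Glo luminescence after 30 min at room temperature.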

In test [17] the target is Cytochrome P450 2D6 (Homo sapiens) (UniProt P10635). Put plainly: Cytochrome P450 Family 2 Subfamily D Member 6 (CYP2D6) small molecule antagonists: luciferase reporter qHTS assay (AID 1671196). Note: nearly all actives have a fitted effect of over 50% in size. Note: potency is the fitted concentration of half-maximal effect. Put shortly: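 Test chemicals meet CYP2D6 plus proluciferin substrate (10 min, RT); NADPH regenerating solution then drives turnover for 1 h. Detection reagent halts the reaction; luminescence measured after 20 min.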
Chain of Cytochrome P450 2D6 (Homo sapiens) (P10635 whole entry, looked up): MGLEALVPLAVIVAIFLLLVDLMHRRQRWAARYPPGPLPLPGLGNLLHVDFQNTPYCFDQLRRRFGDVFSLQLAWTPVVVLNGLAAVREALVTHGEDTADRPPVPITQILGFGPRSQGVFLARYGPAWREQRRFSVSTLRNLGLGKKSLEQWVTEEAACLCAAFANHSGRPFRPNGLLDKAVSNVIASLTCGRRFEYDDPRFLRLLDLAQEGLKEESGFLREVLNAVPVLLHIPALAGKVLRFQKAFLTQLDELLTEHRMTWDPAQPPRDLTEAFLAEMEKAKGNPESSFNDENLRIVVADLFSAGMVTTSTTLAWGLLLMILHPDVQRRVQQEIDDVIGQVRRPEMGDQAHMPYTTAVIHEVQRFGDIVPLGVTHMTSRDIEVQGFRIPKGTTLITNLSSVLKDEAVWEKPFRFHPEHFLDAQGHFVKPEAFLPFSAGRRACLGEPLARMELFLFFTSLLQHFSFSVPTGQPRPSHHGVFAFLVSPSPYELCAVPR
Background: In a reporter assay the amount or activity of a reporter protein is the signal.

In test [18] the target is Cytochrome P450 2C9 (Homo sapiens) (UniProt P11712). Put plainly: Cytochrome P450 Family 2 Subfamily C Member 9 (CYP2C9) small molecule antagonists: luciferase reporter qHTS assay (AID 1671198). The essentials: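 P450-Glo proluciferin substrate with CYP2C9 enzyme; 10 min RT preincubation, then NADPH regeneration 1 h at 37C; luciferin detection reagent 20 min RT, luminescence in relative luminescence units.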
Chain of Cytochrome P450 2C9 (Homo sapiens) (P11712 whole entry, looked up): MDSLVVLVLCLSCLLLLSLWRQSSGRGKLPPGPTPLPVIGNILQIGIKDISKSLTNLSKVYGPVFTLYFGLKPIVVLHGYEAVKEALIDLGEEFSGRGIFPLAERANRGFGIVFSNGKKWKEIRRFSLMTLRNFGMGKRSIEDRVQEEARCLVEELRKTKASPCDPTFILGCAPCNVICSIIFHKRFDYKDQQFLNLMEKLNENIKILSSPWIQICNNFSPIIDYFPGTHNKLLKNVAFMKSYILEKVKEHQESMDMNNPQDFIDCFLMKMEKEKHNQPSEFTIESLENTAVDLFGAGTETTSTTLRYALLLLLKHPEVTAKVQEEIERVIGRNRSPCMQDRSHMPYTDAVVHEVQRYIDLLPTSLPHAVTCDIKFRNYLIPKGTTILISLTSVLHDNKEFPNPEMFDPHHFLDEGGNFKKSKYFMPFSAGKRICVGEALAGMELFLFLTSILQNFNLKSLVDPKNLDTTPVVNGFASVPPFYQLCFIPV

The target in test [19] is Nuclear receptor subfamily 1 group I member 2 (Rattus norvegicus) (UniProt Q9R1A7). Put plainly: Rat pregnane X receptor (rPXR) activation by small molecules, qHTS assay (AID 1346983). Note: nearly all actives have a fitted effect of over 20% in size. To be noted: rPXR luciferase reporter cells, One-Glo luminescence, 24 h; max activation: stronger effect = higher value. The essentials: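 Cell-based rPXR activation assay: rPXR cells, 2,000 per well, rested 5hr at 37 C, then exposed to compounds in DMSO for 24 hr at 37 C. Luciferase activity read by One-Glo luminescence after 30 min at room temperature.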
Chain of Nuclear receptor subfamily 1 group I member 2 (Rattus norvegicus) (Q9R1A7 whole entry, looked up): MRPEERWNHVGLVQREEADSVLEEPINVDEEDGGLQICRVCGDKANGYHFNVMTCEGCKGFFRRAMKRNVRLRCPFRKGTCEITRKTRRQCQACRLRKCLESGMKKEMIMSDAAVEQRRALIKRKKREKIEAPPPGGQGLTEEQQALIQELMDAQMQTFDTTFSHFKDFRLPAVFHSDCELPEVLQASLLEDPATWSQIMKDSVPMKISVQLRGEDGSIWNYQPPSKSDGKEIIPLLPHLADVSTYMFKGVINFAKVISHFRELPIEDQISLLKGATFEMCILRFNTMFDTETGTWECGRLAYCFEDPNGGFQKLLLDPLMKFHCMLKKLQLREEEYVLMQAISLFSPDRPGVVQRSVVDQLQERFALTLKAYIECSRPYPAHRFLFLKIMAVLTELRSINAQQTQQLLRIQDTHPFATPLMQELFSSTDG

Test [20] has as its target Nuclear receptor subfamily 1 group I member 2 (Homo sapiens) (UniProt O75469). Nature of the test: Human pregnane X receptor (PXR) activation by small molecules, qHTS assay (AID 1346985). Note: nearly all actives have a fitted effect of over 40% in size. The essentials:
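DPX-2 cells (HepG2 co-transfected with a PXR response element and a CYP3A4-promoter luciferase construct) were seeded at 2,000 per well, rested 5 hr at 37C, then exposed to DMSO-dissolved compounds for 24 hr. Activation was read as luciferase luminescence.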
% is set by controls: 0 for no effect and ±100 for the full control effect.

Chain of Thyrotropin-releasing hormone receptor (Homo sapiens) (P34981 whole entry, looked up): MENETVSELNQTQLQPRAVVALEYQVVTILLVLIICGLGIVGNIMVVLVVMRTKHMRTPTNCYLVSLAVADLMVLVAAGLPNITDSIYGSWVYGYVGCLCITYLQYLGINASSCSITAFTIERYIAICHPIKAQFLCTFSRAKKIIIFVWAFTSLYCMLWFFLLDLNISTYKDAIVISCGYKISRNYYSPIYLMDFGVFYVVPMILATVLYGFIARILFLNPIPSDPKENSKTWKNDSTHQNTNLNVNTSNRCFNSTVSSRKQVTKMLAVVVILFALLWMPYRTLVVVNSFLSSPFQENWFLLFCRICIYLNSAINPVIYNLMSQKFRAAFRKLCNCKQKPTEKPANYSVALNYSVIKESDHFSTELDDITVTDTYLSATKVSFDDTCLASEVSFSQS
Chain of Cytochrome P450 1A2 (Homo sapiens) (P05177 whole entry, looked up): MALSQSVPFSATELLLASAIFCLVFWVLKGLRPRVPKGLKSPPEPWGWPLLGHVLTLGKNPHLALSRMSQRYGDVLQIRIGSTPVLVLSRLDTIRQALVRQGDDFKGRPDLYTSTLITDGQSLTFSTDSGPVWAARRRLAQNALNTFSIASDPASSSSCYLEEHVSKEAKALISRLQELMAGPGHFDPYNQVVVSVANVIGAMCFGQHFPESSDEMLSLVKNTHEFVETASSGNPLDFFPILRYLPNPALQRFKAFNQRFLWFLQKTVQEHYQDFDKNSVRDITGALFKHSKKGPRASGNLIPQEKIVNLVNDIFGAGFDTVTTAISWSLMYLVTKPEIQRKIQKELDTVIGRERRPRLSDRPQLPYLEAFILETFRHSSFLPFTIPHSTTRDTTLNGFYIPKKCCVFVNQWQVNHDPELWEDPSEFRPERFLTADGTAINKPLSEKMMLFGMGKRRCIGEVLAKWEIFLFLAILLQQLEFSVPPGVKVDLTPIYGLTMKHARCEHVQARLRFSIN
Chain of Nuclear receptor subfamily 1 group I member 2 (Homo sapiens) (O75469 whole entry, looked up): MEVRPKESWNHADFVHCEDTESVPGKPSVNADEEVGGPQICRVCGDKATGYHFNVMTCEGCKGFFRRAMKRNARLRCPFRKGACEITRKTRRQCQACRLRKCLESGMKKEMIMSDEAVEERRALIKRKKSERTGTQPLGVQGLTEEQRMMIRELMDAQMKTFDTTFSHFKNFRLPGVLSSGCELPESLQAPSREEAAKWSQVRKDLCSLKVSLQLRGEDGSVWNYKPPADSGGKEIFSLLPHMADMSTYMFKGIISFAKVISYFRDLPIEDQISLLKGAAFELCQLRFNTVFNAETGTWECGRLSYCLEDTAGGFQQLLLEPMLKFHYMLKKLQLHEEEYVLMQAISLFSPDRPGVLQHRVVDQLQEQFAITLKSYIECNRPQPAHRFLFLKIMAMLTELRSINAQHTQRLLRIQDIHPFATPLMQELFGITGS
Chain of Voltage-gated inwardly rectifying potassium channel KCNH2 (Homo sapiens) (Q12809 whole entry, looked up): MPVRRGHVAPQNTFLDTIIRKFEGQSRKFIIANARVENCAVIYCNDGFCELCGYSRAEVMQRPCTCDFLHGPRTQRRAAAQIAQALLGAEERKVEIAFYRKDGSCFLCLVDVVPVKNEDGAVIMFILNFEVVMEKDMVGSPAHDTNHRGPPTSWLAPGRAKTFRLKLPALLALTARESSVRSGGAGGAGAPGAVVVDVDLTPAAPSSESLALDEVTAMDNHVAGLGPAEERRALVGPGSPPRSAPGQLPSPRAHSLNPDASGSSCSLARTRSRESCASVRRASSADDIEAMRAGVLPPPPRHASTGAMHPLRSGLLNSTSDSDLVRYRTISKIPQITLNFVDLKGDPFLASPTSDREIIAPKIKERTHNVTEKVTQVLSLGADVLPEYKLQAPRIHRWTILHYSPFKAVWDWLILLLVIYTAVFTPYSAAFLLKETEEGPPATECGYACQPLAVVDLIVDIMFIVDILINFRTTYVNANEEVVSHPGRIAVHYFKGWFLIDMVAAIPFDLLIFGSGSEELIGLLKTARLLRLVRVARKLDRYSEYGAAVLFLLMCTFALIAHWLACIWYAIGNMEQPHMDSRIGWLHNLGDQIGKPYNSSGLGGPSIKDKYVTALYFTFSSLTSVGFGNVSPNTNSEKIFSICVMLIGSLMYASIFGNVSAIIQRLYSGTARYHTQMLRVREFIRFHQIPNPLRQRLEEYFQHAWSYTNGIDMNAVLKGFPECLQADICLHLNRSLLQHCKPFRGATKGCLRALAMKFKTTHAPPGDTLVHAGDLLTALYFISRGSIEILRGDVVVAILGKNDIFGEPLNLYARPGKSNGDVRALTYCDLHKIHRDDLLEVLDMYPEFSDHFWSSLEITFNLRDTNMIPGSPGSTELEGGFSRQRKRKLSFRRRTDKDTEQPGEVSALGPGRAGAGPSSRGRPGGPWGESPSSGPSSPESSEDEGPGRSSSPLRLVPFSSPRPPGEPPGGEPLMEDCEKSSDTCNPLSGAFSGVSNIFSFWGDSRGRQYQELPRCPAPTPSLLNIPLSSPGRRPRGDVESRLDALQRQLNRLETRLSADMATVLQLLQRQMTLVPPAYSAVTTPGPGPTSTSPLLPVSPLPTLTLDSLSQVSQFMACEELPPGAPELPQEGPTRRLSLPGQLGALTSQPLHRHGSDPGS

With `COc1ccc(NC(C)=O)cc1N`, the Potency entry in test [1], in test [2], in [3], in test [5], in test [7] and in [8] was “inactive” throughout. Besides, the Potency entry in [10] and in [14] was “inactive” throughout. Besides, the outcome in [4], in test [6], in test [9] and in [13] was inactive. The Potency in test [11] was 39.8 µM (active) and 39.9 µM (active); in test [12], 17.8 µM (active) and 25.2 µM (active).

As to `CCCCCCCC(=O)OC`, the Potency entry in [1], in test [2], in test [3], in test [5], in [7] and in test [8] was “inactive” in each case. Further, the Potency entry in test [15], in test [10], in [16], in test [17], in test [11] and in [18] was “inactive” in each case. Also, the Potency result in [12] and in [14] was “inactive” in each case. The compound was classed as inactive in test [4], in test [6], in [9] and in test [13].

For `O=C=NCCCCCCN=C=O`, the Potency entry in test [1], in [2], in [3], in test [5], in [7] and in test [8] was “inactive” each time. For the same compound, the Potency entry in test [10], in test [17], in [12] and in test [14] was “inactive” each time. The compound was classed as inactive in test [4], in [6], in [9] and in [13]. The Potency is 47.5 µM (active) and inactive in [16]; 69.4 µM (active) and inactive in test [11].

`CC1=CCC2CC1C2(C)C` (stereo not given): the Potency result in test [1], in test [2], in [3], in [5], in [7] and in [8] was “inactive” throughout. Also, the Potency result in test [15], in [10], in test [16], in test [20], in test [11] and in [18] was “inactive” throughout. For the same compound, the Potency entry in test [12] and in test [14] was “inactive” each time. For the same compound, the compound was classed as inactive in test [4], in test [6], in test [9] and in test [13]. In test [19], the max activation was -0.804% (inactive). Besides, the Potency entry in test [17] is “inactive and 7.1 µM (active)”.

On to `COS(C)(=O)=O`, for which the Potency entry in [1], in test [2], in [3], in [5], in test [7] and in [8] was “inactive” in each case. For the same compound, the Potency entry in test [15], in test [10], in test [16], in test [17], in [11] and in test [18] was “inactive” in each case. For the same compound, the Potency result in [12] and in test [14] was “inactive” in each case. Moreover, the outcome in test [4], in test [6], in test [9] and in [13] was inactive.

For `CCCCCCCCCCCCCCO`, the Potency entry in test [1], in test [2], in test [3], in [5], in test [7] and in [15] was “inactive” each time. Also, the Potency result in [10], in test [16], in test [17], in [11], in test [18] and in [14] was “inactive” throughout. For the same compound, the compound was classed as inactive in [4], in test [6], in test [9] and in [13]. In test [12], the Potency is 22.4 µM (active).

Consider `CC(=O)c1ccccc1`, for which the Potency result in test [1], in [2], in test [3], in test [5], in test [7] and in [8] was “inactive” each time. The Potency entry in test [15], in [10], in [16], in test [18] and in test [14] was “inactive” throughout. The outcome in test [4], in test [6], in test [9] and in test [13] was inactive. The Potency in [11] was 41.4 µM (active) and inactive; in [12], 32.9 µM (active).

The values above are taken from PubChem BioAssay (Tox21).
